The list is not random: actives were taken first. Their share in the collection is about 5.7%.
rCAG RNA binder: molecules binding r(CAG) RNA repeats. hit rate 1.3% among 370,000. r(CAG) RNA repeat, TO-PRO-1 dye displacement fluorescence. inhibition, % at 3 µM. AID 651821;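 active means inhibition above the plate cutoff, the mean of all test compounds on that plate plus 3 SD, cut at about 35% in these data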;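 further: 0% = DMSO alone and 100% = 100 µM mitoxantrone as full dye displacement; higher means more dye released from RNA so lower well fluorescence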
MPTP inh: blocks calcium-induced mitochondrial swelling | hit rate 1.4% among 360,000 | isolated mouse mitochondria, Ca2+ swelling absorbance, 30 min | inhibition, % at 10 µM | AID 602449;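 active means inhibition of 50% or more, scaled per plate between neutral and stimulator controls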;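 further: 0% = DMSO wells given calcium and 100% = 1 mM EGTA wells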
Myeloid diff MLP: myeloid differentiation induction. hit rate 1% among 360,000. ER-HoxA9 myeloid progenitors, lysozyme-GFP differentiation, flow cytometry. AID 624256. calls only at 10 µM;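 active means normalized GFP-positive differentiation at or above the plate's own cutoff, the solvent-only control mean plus 3 SD; inconclusive means no clear call, values can overlap the other calls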;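 further: cells exposed to compound for four days before flow analysis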
GRIN3A LBD mod: modulators (binders) of human NR3A ligand-binding domain | NR3A LBD differential scanning fluorimetry, Tm shift; 0% = protein alone, 100% = glycine-bound protein | Tm shift relative to glycine control, % at 25 µM | hit rate 2.5% among 340,000;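 active means melting temperature shift of at least 10% of the positive control shift, at one fixed dose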
FAS-TE inh: inhibitors of human fatty acid synthase thioesterase domain; P49327; recombinant FAS-TE, OMFH fluorogenic substrate, fluorescence endpoint; hit rate 0.67% among 360,000; inhibition, % at 15 µM;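 active means compounds whose normalised, plate-corrected inhibition of enzyme fluorescence in the single-dose primary screen is 50% or more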;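 further: 0% = DMSO with enzyme and 100% = substrate without enzyme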
* = called active by the depositor; i = inactive; ? = inconclusive; nt = no result given; + = active, no number.

SMILES	rCAG RNA binder	MPTP inh	Myeloid diff MLP	GRIN3A LBD mod	FAS-TE inh
Cc1cccc(-c2nnc(NC(=O)c3ccco3)s2)c1	6	1	i	24*	-2
S=C(NCCc1ccccc1)N/N=C/c1ccccc1Cl	7	3	i	-1	33
CC(C)Cc1ccc(C(C)C(=O)O)cc1 (stereo not given)	1	-4	+	-3	0
CC(=O)c1cc(-c2ccc3nonc3c2)c(=O)n2c1CCC2	0	nt	nt	nt	nt
O=S(=O)(NCCSc1ccccc1)c1ccc(F)cc1	-2	0	i	1	3
CCOC(=O)CC(=O)CSc1nc(-c2ccccc2)cc(-c2ccccc2)c1C#N	11	-1	+	2	30
O=C(Nc1cc(S(=O)(=O)Nc2ccc(Cl)cc2)ccc1N1CCCCC1)c1ccc(F)cc1Cl	27	11	i	21*	49
COc1nccnc1NS(=O)(=O)c1ccc(N=Cc2c(C)[nH]n(-c3ccc(C)c(C)c3)c2=O)cc1	27	0	i	1	-4
Cc1ccc(C(=O)NC(=S)Nc2cccc(NC(=O)c3ccccc3)c2)cc1[N+](=O)[O-]	14	2	i	19*	32
COCCN1Cc2cc(C(=O)OC)c3c(c2C1=O)c1ccccc1n3S(=O)(=O)c1ccc(OC)cc1	7	nt	nt	nt	nt
O=C(/C=C/c1ccco1)NC(=S)Nc1cc(-c2nc3ccccc3s2)ccc1Cl	46*	1	i	18*	8
COC(=O)[C@H](CCSC)NC(=O)Nc1cccc(Br)c1	1	4	i	17*	-2
Cc1sc2nc(CSc3nnnn3-c3ccc(Cl)cc3)[nH]c(=O)c2c1C	11	1	+	-12	-6
OC[C@@H]1CN(Cc2ccc3c(c2)OCO3)C[C@H](n2cnc3c(N4CCCC4)ncnc32)O1	2	-2	i	nt	-2
CC/C(=N/Nc1ccc(Cl)cc1)c1cnnc(SC)n1	3	16	i	17*	-4
O=C(COC(=O)[C@@H]1CC(O)CN1S(=O)(=O)c1ccc2c(c1)OCCO2)Nc1cc(F)ccc1F (stereo not given in full)	2	0	i	0	-4
CN(C)c1nc(N/N=C\c2ccc(Cl)c([N+](=O)[O-])c2)nc(Nc2ccc(F)cc2)n1	15	6	i	30*	41
CCn1c(=NC(=O)c2ccc(S(=O)(=O)N(C)C)cc2)sc2cccc(OC)c21	2	2	i	10*	-1
NC(=O)c1cccc(-c2cc(Nc3ccc(OC(F)(F)F)cc3)ncn2)c1	3	3	i	25*	21
Cc1ccccc1C(=O)NC1CCCCN(Cc2cccc(F)c2)C1=O (stereo not given)	-1	nt	nt	nt	nt
Cc1cccc(S(=O)(=O)c2c(N)n(Cc3ccco3)c3nc4ccccc4nc23)c1	6	10	+	6	2
CCCN(CCC)C(=O)CC(c1ccccc1)C1CCOC(C)(C)C1 (stereo not given)	-10	0	i	1	-2
COC(=O)c1ccc(N2C(=O)CC(SCCN)C2=O)cc1 (stereo not given)	0	1	i	12*	-6
O=[N+]([O-])c1cc(S(=O)(=O)C(F)(F)F)ccc1N1CCN(c2ccccc2)CC1	0	4	i	-3	26
CCCOC(=O)c1ccc(Oc2c(-c3ccc(O)cc3O)n[nH]c2C)cc1	6	-14	i	nt	-137
SMILES	rCAG RNA binder	MPTP inh	Myeloid diff MLP	GRIN3A LBD mod	FAS-TE inh
CCn1c(-c2cccs2)nc2ccccc21	0	1	i	1	-3
CC(=O)n1c2c(c3ccccc31)OC(N)=C(C#N)C2c1cccc(Cl)c1Cl (stereo not given)	5	5	i	13*	6
CCn1c(Cc2cccs2)nnc1SCC(=O)NC1CC1	-2	0	+	1	-7
Cc1ccc(NC(=O)c2nc[nH]c2C(=O)NCCCCNC(=O)c2[nH]cnc2C(=O)Nc2ccc(C)cc2)cc1	2	1	i	13*	12
COc1ccc(N=C2NC(=O)/C(=C/C=C/c3ccccc3)S2)cc1	7	0	i	14*	-1
CCC1(C)CC(C(CC(=O)O)c2ccc(C)cc2)CCO1 (stereo not given)	2	0	i	11*	-2
Cc1cc(Nc2ccccc2)nc(-c2ccccc2O)n1	16	3	i	11*	26
Clc1ccc(Nc2ccc(NCc3ccccc3)nn2)cc1	7	-16	i	24*	10
CC(=O)NC(Cc1ccc(C)cc1)C(=O)NC1CCN(S(=O)(=O)c2ccccc2)CC1 (stereo not given)	-2	-1	i	-2	-6
CC1C(=O)C(C)C(c2cc(Cl)ccc2O)NC1c1cc(Cl)ccc1O (stereo not given)	6	3	i	27*	27
COc1cc2[nH]c(=S)nc(NCc3ccc(Cl)cc3)c2cc1OC	3	-1	i	35*	20
C=CCn1c(=N)n(CC(=O)c2cccc([N+](=O)[O-])c2)c2ccccc21	4	-1	i	2	5
Oc1ccc(Br)cc1-c1cc(-c2ccco2)[nH]n1	29	-3	i	19*	7
CN(C)S(=O)(=O)c1cc(NC(=O)[C@H](Cc2ccccc2)N2C(=O)c3ccccc3C2=O)ccc1Cl	13	0	i	-6	43
CCCCNC(=O)C1CCCN1C(=O)Nc1cccc(C)c1 (stereo not given)	2	nt	nt	nt	nt
CC(C)(C)N1Cc2nnn(Cc3ccccc3)c2-c2cc(F)ccc2S1(=O)=O	-1	nt	nt	nt	nt
Cc1cccc(NC(=O)CSc2nnc(-c3n[nH]c4ccccc34)o2)c1	17	7	i	4	-20
S=C(Nc1ccccc1)Nc1ccc2cn[nH]c2c1	-1	1	i	9	-34
COc1ccc(C/C(N)=N/OC(=O)CCc2ccccc2)cc1	-3	-1	i	1	1
CCCc1nc2sc3c(c2c(=O)n1NC(=O)c1ccco1)CC(C)(C)OC3	-4	0	i	-1	-11
CC(=O)Nc1cccc(-c2nc3ccc(NC(C)=O)cc3[nH]2)c1	0	-5	i	-6	-5
COc1ccc(N2C(=O)C(CC(=O)Nc3ccc(Cl)cc3)N(NC(=O)c3cccc(F)c3)C2=S)cc1 (stereo not given)	13	45	i	16*	9
COc1ccc(C(=O)C2CCCN(Cc3ccc(C#CCCO)cc3)C2)cc1F (stereo not given)	-5	-5	+	0	-2
O=C(Cc1cccc(NC(=O)C2CCN(C(=O)C3CCC3)CC2)c1)Nc1cccc(C(=O)N2CCOCC2)c1	1	-2	i	8	-7
CCOC(=O)C1=CCN(S(=O)(=O)c2ccc(Br)cc2)C1c1cccc(Cl)c1 (stereo not given)	4	nt	nt	nt	nt
COc1cccc(CNC(=O)CCCCCNC(=O)N2CCn3c2nc2ccccc23)c1	-1	-1	i	0	-6
O=C(CSCC(=O)NN=Cc1ccccc1O)NN=Cc1ccccc1O	0	-2	i	26*	1
COc1ccc(C)cc1NS(=O)(=O)c1ccc2c(c1)N(C)CCO2	-2	0	i	18*	1
COC(=O)Cc1ccc(NC(=S)NCCC(C)C)cc1	-2	4	i	-2	-1

Bioassay records deposited in PubChem by several laboratories.
